# Measurements from PubChem BioAssay (NCI).
# Several values for one entry are separate records, joined by “and”; a condition that tells them apart may be missing. Identical values can stand only once. The panel holds about 83,000 compounds, 20% with a hit somewhere; the sample as a whole holds those more often.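 Each cell line was grown in a 96-well plate and treated with one concentration of compound for 48 hours. Values below 10 were considered active.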 Unmarked numbers belong to inactive results. Activity calls are given as the source filed them.
# Tested on: HL-60(TB) leukemia
# Experiment: NCI-60 one-dose screen, 48 h (100 = growth as untreated, 0 = no growth, -100 = all killed)
# Conditions: 10 µM unless noted
row,Compound,growth
1,C=C1C(=O)O[C@H]2[C@H]1CC/C(COC(=O)NCc1ccc(Cn3c(=O)sn(CCI)c3=O)cc1)=C\CC[C@@]1(C)O[C@@H]21,0.649% (active)
2,CC[C@]12C=CCN3CC[C@@]4(c5ccc(OC)cc5N(C)[C@H]4[C@@](O)(C(=O)OC)[C@@H]1OC(=O)CCC(=O)N[C@H](Cc1c[nH]c4ccccc14)C(=O)OC)[C@@H]32,-25% [100 µM] (active)
3,C/C(=C(/c1ccc(Cl)cc1)c1ccc(OCCN2CCCC2)cc1)c1ccc(Cl)cc1,69.5%
4,CC(=O)CC(=O)OC/C=C(/C)CCC=C(C)C,124%
5,O=C(CCC(=O)N/N=C/c1ccccc1O)N/N=C/c1ccccc1O,7.25% (active)
6,O=[N+]([O-])c1ccc(S(=O)(=O)N2CCN(C3=NS(=O)(=O)c4ccccc4N3c3ccccc3)CC2)cc1,96.7%
7,CCOc1ccccc1/C=N\N=C(\N)N/N=C/c1ccccc1OCC,-7.32% (active)
8,Cc1cc(SCc2ccc(Cl)cc2Cl)nc(SCc2ccc(Cl)cc2Cl)n1,95.6%
9,Cc1cc(C(=O)c2ccc(Cl)cc2)ccc1O,147%
10,NC(N)=NN=C(c1ccccc1)c1ccccc1,-8.59% (active)
11,CC(C)(O)Cn1cc(-c2ccc3nc(OC4CC4)ccc3c2)c2c(N)ncnc21,97.3% and 76.7%
12,O=C1C=CC2(NN=C(c3ccccc3)N2c2cccc(Cl)c2)c2cccc(O)c21 (stereo not given),21.8%
13,COc1ccc(C(=O)Nc2ncc(Cc3ccc(F)cc3)s2)cc1,-2.26% (active)
14,COC(=O)/C=C/c1cc(O)c2c(c1)C(C(=O)OC)C(c1ccc(O)c(O)c1)O2 (stereo not given),-10.5% (active) and -0.307% (active)
15,O=C(O)CCCCCCCCCCCCCCC(=O)O,102%
16,CN([O-])c1nc(N(C)[O-])nc(N2CCOCC2)n1.CN([O-])c1nc(N(C)[OH2+])nc(N2CCOCC2)n1.[Fe+3],93.8% [100 µM]
17,COc1ccc(/C=C/c2nc(-c3n[nH]c(=O)n3-c3ccccc3)c3ccccc3n2)cc1,97.1%
18,Cc1cccc(/C=C\C(=O)c2ccc(Cl)cc2)c1,90.1% and 61.3%
19,O=C1c2ccccc2-c2c1c1c(=O)[nH]c3ccccc3c1n2Cc1ccccc1,73.9%
20,CCCCCCCCCCCCCCCCOP(=O)([O-])OCC[N+](C)(C)C,-29.6% (active)

row,Compound,growth
1,Cc1ccc2c(c1)-c1cc(C)nn1-c1ccc(C#N)cc1O2,69.2%
2,CCOc1nc(-c2ccccc2)cc2c(O)c(C(=O)O)[nH]c(=O)c12,120%
3,O=C1/C(=C/c2ccc(F)cc2)COc2ccc(O)c(O)c21,-17% (active)
4,O=S(=O)(Nc1ccc(NS(=O)(=O)c2ccccc2)c(Cl)c1)c1ccccc1,78.4%
5,O=C(Nc1ccc(-n2ccc3c(NC(=O)c4ccccc4)nccc32)cc1)Nc1cccc(C(F)(F)F)c1,63.8%
6,COC1=CC(c2ccc[nH]2)=N/C1=C\c1[nH]c(C)c(C(=O)OCc2ccccc2)c1C,-8.78% (active)
7,COc1cccc2c(=O)c3c(sc12)c(N1CCNCC1)nc1ccccc13,-52.2% (active)
8,COc1cc(NC(C)CCCN)c2nccc(C)c2c1OC (stereo not given),-3.41% (active)
9,N#Cc1c(O)c2c(c(O)c1C#N)C(=O)c1ccccc1C2=O,-38.1% (active)
10,O=C(N/N=C/c1cccc(O)c1)c1ccc(C(F)(F)F)nc1Nc1cccc(C(F)(F)F)c1,-30.4% (active)
11,O=C1N[C@@H]2NC(=[N+]3CCOCC3)N[C@@H]2N1,98%
12,N=c1c2ccccc2nc2n1CCCCC2,130%
13,CCCCOc1ccc(/C=N/Nc2cc(C)nc3ccc(Cl)cc23)cc1,-30.2% (active)
14,Nc1ccn([C@@H]2O[C@H](COP(=O)(O)O[C@@H]3C[C@H](n4cc(F)c(=O)[nH]c4=O)O[C@@H]3COP(=O)(O)O[C@@H]3C[C@H](n4cc(F)c(=O)[nH]c4=O)O[C@@H]3COP(=O)(O)O[C@@H]3C[C@H](n4cc(F)c(=O)[nH]c4=O)O[C@@H]3COP(=O)(O)O[C@@H]3C[C@H](n4cc(F)c(=O)[nH]c4=O)O[C@@H]3COP(=O)(O)O[C@@H]3C[C@H](n4cc(F)c(=O)[nH]c4=O)O[C@@H]3COP(=O)(O)O[C@@H]3C[C@H](n4cc(F)c(=O)[nH]c4=O)O[C@@H]3COP(=O)(O)O[C@@H]3C[C@H](n4cc(F)c(=O)[nH]c4=O)O[C@@H]3COP(=O)(O)O[C@@H]3C[C@H](n4cc(F)c(=O)[nH]c4=O)O[C@@H]3COP(=O)(O)O[C@@H]3C[C@H](n4cc(F)c(=O)[nH]c4=O)O[C@@H]3COP(=O)(O)O[C@@H]3C[C@H](n4cc(F)c(=O)[nH]c4=O)O[C@@H]3COP(=O)(O)OCCOCCOCCOCCOCCOCCO)[C@H](O)C2O)c(=O)n1 (stereo not given in full),38.3%
15,CCN(CC)CCOc1cccc2c1C(=O)c1cccc(OCCN(CC)CC)c1C2=O,19.7%
16,CCNCc1ccncc1,95.8%
17,COc1ccc(Nc2nnc(-c3ccc(OC)c(OC)c3)o2)cc1,84.2%
18,C#C[C@@]1(O)[C@@H](CO)O[C@@H](n2cc(F)c3c(N)ncnc32)[C@@H]1O,-22.8% (active)
19,CCOC(=O)Cn1c(O)c(N=Nc2ccc(S(N)(=O)=O)cc2)c2cc(Br)ccc21,96.2%
20,NNCCc1ccccc1,107% and 98.2%
